Reference: article PMC5540273 (PLoS ONE, 2017)

Legend:
Details in all cases: concentration: 1 μM, replicates: in singlicate; n = 1
[1] = test system: TRPM6
[2] = test system: TSSK1B
[3] = test system: TSSK3
[4] = test system: TTK
[5] = test system: TXK
[6] = test system: TYK2(JH1domain-catalytic)
[7] = test system: TYK2(JH2domain-pseudokinase)
[8] = test system: TYRO3
[9] = test system: ULK1
[10] = test system: ULK2
[11] = test system: ULK3
[12] = test system: T1, VEGFR2
T1 construct: gene KDR

[13] = test system: T2, VPS34
T2 construct: gene PIK3C3

[14] = test system: VRK2
[15] = test system: WEE1
[16] = test system: WEE2
[17] = test system: WNK1
[18] = test system: WNK2
[19] = test system: WNK3
[20] = test system: WNK4
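Further: KINOMEscan kinase panel screen.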

Nc1nc(-c2ccccc2F)c(-c2ccnc3ccccc23)s1 [GW560459]
%Inh [1]: 32%
%Inh [2]: 14%
%Inh [3]: 10%
%Inh [4]: 20%
%Inh [5]: 0%
%Inh [6]: 7%
%Inh [7]: 32%
%Inh [8]: 0%
%Inh [9]: 0%
%Inh [10]: 0%
%Inh [11]: 4%
%Inh [12]: 0%
%Inh [13]: 0%
%Inh [14]: 37%
%Inh [15]: 0%
%Inh [16]: 0%
%Inh [17]: 11%
%Inh [18]: 7%
%Inh [19]: 35%
%Inh [20]: 48%

COc1cc(Nc2nccc(N3CCC(NC(=O)C(C)c4ccc(Cl)cc4)C3)n2)cc(OC)c1OC (centres unmarked) [GSK1379757]
%Inh [1]: 0%
%Inh [2]: 0%
%Inh [3]: 19%
%Inh [4]: 0%
%Inh [5]: 0%
%Inh [6]: 38%
%Inh [7]: 31%
%Inh [8]: 0%
%Inh [9]: 0%
%Inh [10]: 0%
%Inh [11]: 42%
%Inh [12]: 0%
%Inh [13]: 0%
%Inh [14]: 0%
%Inh [15]: 30%
%Inh [16]: 0%
%Inh [17]: 9%
%Inh [18]: 0%
%Inh [19]: 15%
%Inh [20]: 10%

COc1cc(Nc2ccnc3ccc(C(F)(F)F)cc23)cc(OC)c1OC [GW577382]
%Inh [1]: 0%
%Inh [2]: 0%
%Inh [3]: 13%
%Inh [4]: 17%
%Inh [5]: 54%
%Inh [6]: 19%
%Inh [7]: 0%
%Inh [8]: 0%
%Inh [9]: 0%
%Inh [10]: 0%
%Inh [11]: 14%
%Inh [12]: 0%
%Inh [13]: 0%
%Inh [14]: 27%
%Inh [15]: 11%
%Inh [16]: 14%
%Inh [17]: 8%
%Inh [18]: 13%
%Inh [19]: 27%
%Inh [20]: 0%

CCC(=O)c1c(-c2ccccc2)c2cc(Cl)ccc2c(=O)n1Cc1ccc(C(=O)O)cc1
%Inh [1]: 0%
%Inh [2]: 0%
%Inh [3]: 0%
%Inh [4]: 0%
%Inh [5]: 0%
%Inh [6]: 0%
%Inh [7]: 0%
%Inh [8]: 0%
%Inh [9]: 0%
%Inh [10]: 2%
%Inh [11]: 0%
%Inh [12]: 0%
%Inh [13]: 7%
%Inh [14]: 0%
%Inh [15]: 0%
%Inh [16]: 4%
%Inh [17]: 0%
%Inh [18]: 0%
%Inh [19]: 0%
%Inh [20]: 0%

COc1ccc(-n2cnc3c(N)ncnc32)cc1 [SKF-97236]
%Inh [1]: 66%
%Inh [2]: 11%
%Inh [3]: 0%
%Inh [4]: 28%
%Inh [5]: 12%
%Inh [6]: 11%
%Inh [7]: 24%
%Inh [8]: 0%
%Inh [9]: 21%
%Inh [10]: 10%
%Inh [11]: 10%
%Inh [12]: 0%
%Inh [13]: 27%
%Inh [14]: 0%
%Inh [15]: 0%
%Inh [16]: 0%
%Inh [17]: 11%
%Inh [18]: 19%
%Inh [19]: 0%
%Inh [20]: 0%

Cc1ccccc1COc1cc(-n2cnc3cc(Cl)ccc32)sc1C(N)=O [GW813349]
%Inh [1]: 0%
%Inh [2]: 3%
%Inh [3]: 0%
%Inh [4]: 2%
%Inh [5]: 9%
%Inh [6]: 5%
%Inh [7]: 5%
%Inh [8]: 5%
%Inh [9]: 0%
%Inh [10]: 0%
%Inh [11]: 0%
%Inh [12]: 11%
%Inh [13]: 84%
%Inh [14]: 0%
%Inh [15]: 4%
%Inh [16]: 5%
%Inh [17]: 0%
%Inh [18]: 0%
%Inh [19]: 6%
%Inh [20]: 0%

CN(C)c1cc(-c2ccc3c(N)n[nH]c3c2)nc(N)n1 [GSK2219329]
%Inh [1]: 13%
%Inh [2]: 0%
%Inh [3]: 6%
%Inh [4]: 0%
%Inh [5]: 97.2%
%Inh [6]: 14%
%Inh [7]: 25%
%Inh [8]: 0%
%Inh [9]: 0%
%Inh [10]: 0%
%Inh [11]: 9%
%Inh [12]: 3%
%Inh [13]: 0%
%Inh [14]: 0%
%Inh [15]: 3%
%Inh [16]: 1%
%Inh [17]: 3%
%Inh [18]: 0%
%Inh [19]: 15%
%Inh [20]: 32%

FC(F)(F)c1ccc(-c2ncn(CCCN3CCOCC3)c2-c2ccncc2)cc1 [SB-217780]
%Inh [1]: 4%
%Inh [2]: 0%
%Inh [3]: 0%
%Inh [4]: 0%
%Inh [5]: 10%
%Inh [6]: 32%
%Inh [7]: 24%
%Inh [8]: 0%
%Inh [9]: 1%
%Inh [10]: 46%
%Inh [11]: 4%
%Inh [12]: 14%
%Inh [13]: 13%
%Inh [14]: 42%
%Inh [15]: 48%
%Inh [16]: 34%
%Inh [17]: 20%
%Inh [18]: 0%
%Inh [19]: 15%
%Inh [20]: 0%

O=C(Nc1n[nH]c2nc(-c3ccccc3)c(Br)cc12)C1CC1 [SB-708998]
%Inh [1]: 18%
%Inh [2]: 25%
%Inh [3]: 14%
%Inh [4]: 24%
%Inh [5]: 14%
%Inh [6]: 14%
%Inh [7]: 1%
%Inh [8]: 0%
%Inh [9]: 30%
%Inh [10]: 0%
%Inh [11]: 11%
%Inh [12]: 2%
%Inh [13]: 0%
%Inh [14]: 0%
%Inh [15]: 0%
%Inh [16]: 0%
%Inh [17]: 2%
%Inh [18]: 0%
%Inh [19]: 9%
%Inh [20]: 0%

COc1cccc(C2=C(N(C)c3ccccc3)C(=O)NC2=O)c1 [SB-334865]
%Inh [1]: 26%
%Inh [2]: 0%
%Inh [3]: 7%
%Inh [4]: 0%
%Inh [5]: 22%
%Inh [6]: 12%
%Inh [7]: 42%
%Inh [8]: 0%
%Inh [9]: 19%
%Inh [10]: 0%
%Inh [11]: 12%
%Inh [12]: 1%
%Inh [13]: 0%
%Inh [14]: 10%
%Inh [15]: 4%
%Inh [16]: 0%
%Inh [17]: 8%
%Inh [18]: 0%
%Inh [19]: 20%
%Inh [20]: 15%
